From PubChem BioAssay
Compounds with a hit are over-represented: about 3.2% of the library has one in this group of screens.
Tau FP inhib: inhibitors of human tau fibril formation; P10636; K18 P301L tau heparin fibrillization, Alexa594 FP, 6 h; Potency, µM (titrated, usually from 57.7 µM), for the others: at the highest dose activity, negative = inhibition, most hits filed as inhibitors; 0.39% of 280,000 active; note: nearly all actives have a fitted effect of over 55% in size
Target sequence (P10636 561-689 P618L limits assumed): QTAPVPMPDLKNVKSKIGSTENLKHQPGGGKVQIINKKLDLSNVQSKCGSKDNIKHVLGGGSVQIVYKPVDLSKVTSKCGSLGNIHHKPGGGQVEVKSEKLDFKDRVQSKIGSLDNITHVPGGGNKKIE
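Quantitative HTS format: compounds meet 15 uM recombinant K18 P301L tau and Alexa 594-tau tracer in 100 mM sodium acetate pH 7; 20 uM heparin triggers fibrillization at 37 C over 6 hr; FP gives the signal.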
GoLoco inh red: inhibitors of human Gai1-RGS12 GoLoco interaction (red fluorophore). P63096. Gai1:RGS12 GoLoco peptide FP, rhodamine, 10 min. Potency, µM (titrated, usually from 61.6 µM), inactives show at the highest dose activity, negative = inhibition, hits mostly inhibitors. 0.44% of 230,000 active. AID 880; active = well fitted inhibition curve with a large enough effect, not every such curve was filed as active; inactive = no such curve, though single readings can be large or run the other way; note: nearly all actives have a fitted effect of over 30% in size
TR SRC2 fluor cs: alters Texas Red total fluorescence, flagging assay interference; TRb/SRC2 Texas Red total fluorescence interference; Potency, µM (titrated, usually from 106 µM), for inactives: top-dose fluorescence change, negative = quenching; 0.29% of 280,000 active; active = well fitted curve in either direction with a large enough effect; inconclusive = small, poorly fitted or top-dose-only effect
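Human TRb ligand-binding domain at 0.6 uM with 20 nM Texas Red SRC2 peptide in Tris buffer containing 1 uM T3 and 5% DMSO, incubated with compound 5 h at ambient temperature. Total fluorescence (555/632 nm) calculated as parallel + 2 × perpendicular.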
Tau fluor cs: counter-screen for tau fibril formation inhibitors | tau K18 P301L Alexa594 fluorescence, heparin fibrillization | Potency, µM (doses to about 57.7 µM), inactives show top-dose activity change, negative = decrease | 0.93% of 280,000 active | AID 1463; note: nearly all actives have a fitted effect of over 55% in size
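Human K18 P301L tau (15 uM unlabeled plus 0.24 uM Alexa 594-labeled, final) in 100 mM sodium acetate pH 7 was mixed with compound and 20 uM heparin and incubated 6 hr at 37 C.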
TRb SRC2 PPI: disrupts binding of human TR beta to SRC2; AID 1469; 0.065% of 280,000 active; P10828; Potency, µM (highest dose often 106 µM), for inactives: at the highest dose activity change, negative = inhibition, hits mostly inhibitors; TRbeta-SRC2 peptide binding, fluorescence polarization; receptor liganded with 1 µM T3;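 note: plate controls were bound peptide for no effect and peptide without receptor for full effect; nearly all actives have a fitted effect of over 50% in size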
Target sequence (P10828 whole entry, looked up): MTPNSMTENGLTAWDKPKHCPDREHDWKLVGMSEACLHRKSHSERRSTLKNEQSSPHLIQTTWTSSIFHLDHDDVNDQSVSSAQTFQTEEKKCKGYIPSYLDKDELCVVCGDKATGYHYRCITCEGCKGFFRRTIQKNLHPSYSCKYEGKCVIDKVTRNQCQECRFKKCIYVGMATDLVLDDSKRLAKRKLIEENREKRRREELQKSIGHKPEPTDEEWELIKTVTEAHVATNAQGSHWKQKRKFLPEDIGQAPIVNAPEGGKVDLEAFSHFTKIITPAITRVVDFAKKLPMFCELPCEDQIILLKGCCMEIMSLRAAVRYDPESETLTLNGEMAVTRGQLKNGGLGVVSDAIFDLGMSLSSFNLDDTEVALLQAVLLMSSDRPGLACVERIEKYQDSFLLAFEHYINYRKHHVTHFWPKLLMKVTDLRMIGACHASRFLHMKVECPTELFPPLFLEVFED
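Decrease in fluorescence polarization of 20 nM Texas Red SRC2 coactivator peptide flagged inhibition of its binding to 0.6 uM TRb LBD; 1 uM T3 included, incubation 5 hr, ex 555/em 632 nm.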
Tau ThT inhib: tau fibrillization inhibition (ThT binding); P10636; recombinant tau K18 P301L (four-repeat tau fragment), heparin-induced fibrillization, ThT fluorescence; Potency, µM (series often up to 57.4 µM), for the others: top-dose activity, negative = inhibition, actives largely listed as inhibitors; 2.1% of 270,000 active; note: nearly all actives have a fitted effect of over 55% in size
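Tau K18 P301L fragment (15 uM unlabeled plus 0.24 uM Alexa 594-labeled) in 100 mM sodium acetate pH 7 with compound, fibrillization induced by 20 uM heparin for 6 hr at 37 C. Thioflavin T (30 uM) added, fluorescence read after 1 hr (ex 450, em 510 nm).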
Starred values were filed as active, the others as inactive; ? = inconclusive; . = no result given; ! = repeats disagree; [ ] = dose if it differs, or a comment. Unless noted, calls come from the whole dose curve; as a rule, active = well fitted curve in the direction sought with a large enough effect; inconclusive = small, poorly fitted or top-dose-only effect, or another doubt; inactive = no such curve, though single readings can be large; an effect the other way counts as inactive or inconclusive. Unless noted, % is set by controls: 0 for no effect and ±100 for the full control effect; potency is the fitted concentration of half-maximal effect.

SMILES | Tau FP inhib | GoLoco inh red | TR SRC2 fluor cs | Tau fluor cs | TRb SRC2 PPI | Tau ThT inhib
C=CCN1C(=O)CSC1=Nc1cccc(O)c1 | 6% | 8% | -2% | 11% | 2% | 8%
Cc1ccc(OCC(=O)c2cc(C)c(C)cc2C)c([N+](=O)[O-])n1 | ? | 21% | 2% | ? | -20% | 16µM*
NCOC(=O)Cc1ccc(Br)cc1 | . | 9%[14.2 µM] | . | . | . | .
Cc1ccc(-c2[nH]nc(N)c2N=Nc2ccccc2C)cc1 | -5% | 2% | 0% | 11µM*[quencher] | -2% | 16µM*
CCN(CC)C(=O)/C(C#N)=C/c1cc(O)c(O)c([N+](=O)[O-])c1 | . | 2% | -5% | . | 5% | .
CCc1ccc2c(c1)C1(NN=C(c3cccc4ccccc34)S1)C(=O)N2 (stereo unspecified) | 13% | 6% | 0% | ? | -9% | 16µM*
CO[C@H]1COC(=O)C/C=C\[C@H](C)[C@@H](OC)COC(=O)[C@H](Cc2ccccc2)NC(=O)C/C=C\[C@@H]1C | -4%[11.6 µM] | . | -1%[11.2 µM] | -2%[11.6 µM] | -5%[11.2 µM] | -1%[11.5 µM]
C[C@@H]1c2ccccc2Cn2cc3c(c21)C(=O)c1cccc(OP(=O)(O)OCc2ccccc2)c1C3=O | . | 7%[14.2 µM] | . | . | . | .
CCCCc1cc2c(cn1)=C(OC(=O)c1cccs1)C(C)(OC(=O)CC)C(=O)C=2 (stereo unspecified) | -8%[11.6 µM] | 19%[14.2 µM] | 0%[11.2 µM] | -12%[11.6 µM] | 7%[11.2 µM] | -5%[11.5 µM]
CS(=O)(=O)c1ccc(CNC(=O)[C@H]2C[C@@H]2[C@H](NP(=O)(c2ccccc2)c2ccccc2)c2ccccc2)cc1 | -1% | 1% | -4% | -20% | 4% | -20%
CC1CCCN(c2ccc(/C=C(\C#N)c3nn(-c4ccccc4)c(N)c3C#N)cc2[N+](=O)[O-])C1 (stereo unspecified) | -4% | 6% | -7% | ? | -24% | 14µM*
Cc1ccccc1C1CC(=O)Oc2cc(C)c(Br)c(C)c21 (stereo unspecified) | -3%[81.3 µM] | 3%[88.7 µM] | 3% | -12%[81.3 µM] | 2% | -12%[81.4 µM]
CCn1c(=O)n(C2=C(CO)CN(CC3CCCCCCC3)CC2)c2ccccc21 | . | . | 0% | . | 4% | .
CC(=O)N1CCN(c2ccc(NC(=O)c3ccc(N4CCCC4)c([N+](=O)[O-])c3)cc2Cl)CC1 | -6% | 6% | -1% | ? | -10% | 4µM*
COCCNC(=O)Cn1c(-c2cccs2)cc2cc(Cl)ccc21 | 2% | . | 126µM*[quencher] | -4% | -20% | 1%
Nc1cnn([C@@H]2O[C@H](CO)[C@@H](O)[C@H]2O)c(=O)n1 | . | 6% | -3% | . | 5% | .
O=C(/C=C/c1ccccc1)c1cccs1 | 9% | 6% | 0% | -16% | 4% | ?
CCCCC/C=C\C\C=C/C=C/C=C/[C@@H](SC[C@H](NC(=O)CC[C@H](N)C(=O)O)C(=O)NCC(=O)O)[C@@H](O)CCCC(=O)O | 4% | -3% | -1% | 7% | -4% | 3%
CCC(=O)OC1(C)C(=O)C=C2C=C(c3ccc(C#N)cc3)OC=C2C1=O (stereo unspecified) | -8% | 1% | -1% | -4% | 6% | -10%
Oc1c(Cl)cc(Cl)cc1Sc1cc(Cl)cc(Cl)c1O | 0% | 11% | ? | ? | ? | 14µM*
COc1ccccc1C(=O)NNC(=S)NC(=O)c1sc2ccccc2c1Cl | 11% | 1% | -2% | -21% | -12% | 7.1µM*
CC(/C=C1\SC(=S)N(NC(=O)c2ccc(O)cc2)C1=O)=C\c1ccccc1 | 1% | -1% | 0% | 7% | -2% | 5%
COC(=O)C/C=C\[C@@H](C)[C@@H](/C=N\OC[C@@H]1O[C@H](c2ccccc2)C=C[C@@H]1Oc1ccc(OC)cc1)NS(=O)(=O)c1ccc(C)cc1 | -7%[11.6 µM] | . | -3%[11.2 µM] | -14%[11.6 µM] | -1%[11.2 µM] | -12%[11.5 µM]
CC1(C)CC(N)CC(C)(CN)C1 (stereo unspecified) | . | . | -2%[201 µM] | . | -2%[201 µM] | .
COc1ccc(C2c3c(oc4ccccc4c3=O)C(=O)N2c2ccccn2)cc1OC (stereo unspecified) | 6% | 6% | -2% | 19% | 3% | 11%
SMILES | Tau FP inhib | GoLoco inh red | TR SRC2 fluor cs | Tau fluor cs | TRb SRC2 PPI | Tau ThT inhib
COc1ccc(/C=C\c2onc(C)c2S(=O)(=O)N2CCC(C(=O)Nc3cccc(Cl)c3)CC2)cc1 | 14µM* | . | -1% | -20% | -5% | 14%
NC(=S)n1[nH]c(-c2ccc([N+](=O)[O-])cc2)c(N=Nc2cccc([N+](=O)[O-])c2)c1=O | -10% | 5% | -14% | ? | 3% | 11µM*
O=C(O)c1cc2c(cc1S(=O)(=O)O)[C@H]1[C@@H](C3[C@H]2[C@@]2(Cl)C(Cl)=C(Cl)C3(Cl)C2(Cl)Cl)[C@]2(Cl)C(Cl)=C(Cl)C1(Cl)C2(Cl)Cl (stereo partly specified) | . | -21%[14.2 µM] | . | . | . | .
Cc1ccccc1C1CC(=O)Oc2cc(C)c(Cl)c(C)c21 (stereo unspecified) | -9%[81.3 µM] | 8%[88.7 µM] | 4% | -5%[81.3 µM] | 4% | -4%[81.4 µM]
O=C(CCCc1c[nH]c2ccccc12)Nc1ccc2ccccc2c1 | ? | 12% | -3% | 8.9µM*[quencher] | 0% | ?
CSc1cccc(Nc2cc(C(=O)NCCCN(C)c3ccccc3)c3ccccc3n2)c1 | -7% | . | -1% | 2.8µM*[quencher] | 2% | -7%
CCCn1cc(S(=O)(=O)c2cccc(Cl)c2)c(=O)c2cc(F)c(N3CCN(CC)CC3)cc21 | 3% | . | 112µM*[quencher] | 5% | -26% | 6%
CNc1ccc(-c2nc3ccccc3s2)cc1 | . | . | -2% | . | 0% | .
COc1ccc(Nc2nc(-c3ccc(OC)cc3)cs2)cc1 | 6% | 2% | -3% | ? | -2% | ?
Cc1ccc(-c2[nH]c3ccccc3c2SCCNC(=O)c2cc3ccccc3oc2=O)cc1 | -9% | 1% | 0% | 8.9µM*[quencher] | 3% | ?
CN(C)c1ccc(-c2cncnc2-n2ccnc2)cc1 | . | -12% | . | . | . | .
Cc1ccc(CSc2nnc3c(n2)OC2(Nc4ccccc4-3)C(=O)Nc3ccc(F)cc32)cc1 (stereo unspecified) | ? | 47% | 1% | ? | -19% | 28µM*
O=C(CSc1ccc(-c2ccncc2)nn1)c1ccccc1 | -10% | 2% | 1% | -9% | 1% | -10%
Cc1ccc(CNc2ncnc3c2c(-c2ccccc2)cn3-c2cccc(Cl)c2)cc1 | -9% | . | -1% | -12% | -9% | -8%
N#Cc1cccc(N=c2ssnc2Cl)c1 | ? | -23% | -5% | -18% | -7% | 11µM*
Cc1ccccc1C(=O)NC1(C(F)(F)F)N=C(c2ccccc2)N(Cc2ccccc2)C1=O (stereo unspecified) | -1% | . | 10µM*[quencher] | ? | -3% | ?
Cc1ccc(NC(=O)CSCn2nnc3c(=O)[nH]c(Cc4ccc(F)cc4)nc32)c(C)c1 | -7% | . | 0.32µM*[quencher] | -15% | -8% | -12%
